MARV entry inh: inhibitors of Marburg virus binding or cell entry. Marburg virus pseudotyped entry inhibition, cell reporter. Potency, µM (doses to about 37.8 µM), without a hit: at the highest dose activity change, negative = inhibition, hits mostly inhibitors. 1.8% of 300,000 active. AID 540276; calls by dose curve; tested in HEK293 cells; further: potency means the concentration at half of the fitted maximal effect
LASV entry inh: blocks Lassa virus binding to or entry into cells; Lassa virus pseudotype entry inhibition, cell reporter; Potency, µM (series often up to 37.9 µM), for inactives: at the top dose activity change, negative = inhibition, actives largely listed as inhibitors; 1.2% of 300,000 active; AID 540256; calls by dose curve; tested in HEK293 cells; further: potency means the concentration at half of the fitted maximal effect; nearly all actives have a fitted effect of over 50% in size
FMDV antiviral: blocks foot and mouth disease virus; AID 1159524; Potency, µM (titrated, usually from 57.9 µM), without a hit: top-dose activity change, negative = inhibition, usual class: inhibitors; 1.2% of 410,000 active; FMDV antiviral cell-based qHTS; calls by dose curve; tested in HEK293T cells; further: read-out not given here; potency means the concentration at half of the fitted maximal effect; nearly all actives have a fitted effect of over 45% in size
HCMV inh: human cytomegalovirus inhibition | HFF cells, HCMV-luciferase reporter, 72 h; stronger effect = lower value | activity change, negative = inhibition, % at 57.5 µM | 4.5% of 410,000 active; in the data active means activity change below about -60%; inconclusive means no clear call, values can overlap the other calls; inactive means above about -39%
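Cell-based, HFFs, 1000 cells/well, 16 h 37C; cpds in DMSO + HCMV-luc, MOI 1 PFU/cell; 72 h 37C; OneGlo luminescence after 5 min RT; norm. to buffer vs Salinomycin 10uM.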
The depositor's hits bear a star; ? = inconclusive; nt = no result shown; + = active, no number; ! = a repeat was not active; [ ] = another dose, or the depositor's remark. Only some compounds are listed: those with a hit (about 6.2% of all), similar ones and a draw of the others. On the % scale 0 is the no-effect control and ±100 the full control effect.

SMILES | MARV entry inh | LASV entry inh | FMDV antiviral | HCMV inh
CC(C)Cc1ccc(CN2CCCC(NC(=O)c3cnc4ccccn4c3=O)C2)cc1 (stereo unspecified) | -18%[46.1 µM] | ? | ? | -23
O=C(CSc1nnc(-c2c[nH]c3ccccc23)o1)N1CCCCC1 | ? | -15% | nt | 5
O=C(Nc1n[nH]c2cc(-c3cc(F)ccc3F)ccc12)C1CC1 | nt | 25µM* | nt | nt
COc1ccc(-c2c3c(=O)n(C)c(=O)n(C)c3cn2-c2cc(OC)ccc2OC)cc1 | 13µM* | ? | 0% | -23
Cc1ccc(NC(=O)C(C)Oc2ccccc2)cc1S(=O)(=O)N1CCCCCC1 (stereo unspecified) | nt | nt | -25% | -21
C=CCn1c(C)cc(C(=O)COC(=O)c2ccc3c(c2)NC(=O)CS3)c1C | 11µM* | ? | ? | ?
COc1ccc(COC(=O)c2cc([N+](=O)[O-])ccc2N2CCOCC2)cc1F | ? | ? | ? | -73*
CC1OC(O[C@@H]2C(O)CC(O[C@@H]3C(O)C[C@@H](OC4CC[C@]5(C)[C@H](CC[C@H]6[C@@H]5CC[C@]5(C)C(C7=CC(=O)OC7)C(O)C[C@@]65O)C4)OC3C)OC2C)CC(O)C1O (stereo partly specified) | nt | nt | -29% | nt
CC(C)CN(CC(C)C)S(=O)(=O)c1ccc(C(=O)Nc2sc3c(c2C(N)=O)CC(C)(C)NC3(C)C)cc1 | nt | -27%[46.1 µM] | -6% | -97*
COc1ccccc1Nc1nc(-c2c(C)nc3ncccn23)cs1 | ? | ? | 14µM* | 68
S=C(Nc1ccccc1)N1CCOCCOCCN(C(=S)Nc2ccccc2)CCOCCOCC1 | 5.6µM* | 17% | -8% | 20
CC(C)c1ccc(OCc2cccc(C(=O)N/N=C/c3cccnc3)c2)cc1 | 1.4µM* | ? | -20% | 171
C#Cc1ccc([C@@H]2C=C(C(=O)Nc3ccccc3)O[C@H](OCC)[C@H]2CCCO)cc1 | nt | nt | -16% | -8
O=C(CCS(=O)(=O)c1nc(-c2ccc3c(c2)OCO3)cc(C(F)(F)F)n1)Nc1ccc(F)cc1F | ? | 12%[46.1 µM] | ? | 40
COc1ccccc1OCCN1CSC(=S)N(C)C1 | ? | 7% | ? | -74*
COc1ccc2c(c1)c(C(C)=O)c(C)n2CCc1ccccc1 | nt | nt | 14µM* | -91*
O=C(Nc1ccc(SC(F)(F)F)cc1)c1ccccn1 | ? | ? | 0% | 46
CCN(c1ccccc1)S(=O)(=O)c1ccc(C(=O)Nc2nnc(C3CC3)o2)cc1 | ? | ? | -17% | -69*
O=C(Nc1cc(Cl)ccc1O)c1cc(-c2ccc3c(c2)OCO3)on1 | ? | 29%[46.1 µM] | 48% | 77
COc1cc(/C=N/NC(=O)C(Cc2c[nH]c3ccccc23)NC(=O)OCc2ccccc2)cc([N+](=O)[O-])c1O (stereo unspecified) | -1% | 6.3µM* | 9% | -3
COc1ccc(-c2nnn(CC(=O)N(Cc3ccccc3Cl)C(C(=O)NCC3CCCO3)c3ccco3)n2)cc1 (stereo unspecified) | 0% | -20% | 33% | -5
COc1ccc(CCNC(=O)C2CCN(S(=O)(=O)c3ccc(NC(C)=O)cc3)CC2)cc1OC | nt | nt | -19% | 22
O=c1cc(N2CCC3(CC2)OCCO3)[nH]c(=O)n1-c1ccc(Br)cc1 | 3% | ? | 1% | 11
O=C(NC(=S)Nc1cc(-c2nc3ccccc3[nH]2)ccc1Cl)c1ccc2c(c1)OCO2 | -27% | ? | ? | -76*
Cc1cnc(NC(=O)CSc2ccccc2)s1 | 14% | 11% | 12% | 62
SMILES | MARV entry inh | LASV entry inh | FMDV antiviral | HCMV inh
O=C1/C(=C/c2ccccc2)CCCc2ccccc21 | 22%[46.1 µM] | ? | 24% | 28
CNC(=S)/N=C/NOCc1ccc(Cl)cc1Cl | ? | ? | ? | -78*
Cc1cc(Cl)n2nc(C)c(-c3ccc(Cl)cc3)c2n1 | ? | 16µM* | ? | -7
COc1cccc(-c2cn3nc4c(nc3n2)CCCC4)c1 | ? | ? | -85% | nt
COc1ccccc1CNC(=O)Cn1c(=O)oc2cc(S(=O)(=O)N3CCCC3)ccc21 | 1%[46.1 µM] | -23%[46.1 µM] | -22% | -61*!
NC(N)=N/N=C/c1ccc(OCc2ccccc2)c(OCc2ccccc2)c1 | ? | ? | 28% | -103*
CC(=O)c1cccc(Oc2cc(NN3CCCCC3)c([N+](=O)[O-])cc2[N+](=O)[O-])c1 | nt | nt | -4% | -37
COc1ccc(C(=O)Nc2cccnc2Cl)cc1OC | nt | nt | 1% | -87*
CC(C)n1nnnc1C1c2ccccc2C(=O)N1CCc1ccc(O)cc1 (stereo unspecified) | nt | nt | 1% | -20
CCOc1ccc(CC(=O)Nc2c(C(=O)c3ccc(Cl)cc3)oc3ccccc23)cc1OCC | ? | 1%[46.1 µM] | ? | -23
COCCCNC(=O)c1cn(Cc2c(F)cccc2Cl)nn1 | -6%[46.1 µM] | 13% | 4% | -90*
COc1ccc(C(=O)N2CC3(C)CC2CC(C)(C)C3)cc1 (stereo unspecified) | -1% | -28% | 15% | 8
C=CCn1c(SCC#N)nc2ccccc2c1=O | 0% | 2% | 13% | -9
CC1(C)N=C(N)N=C(N)N1c1ccc(OCC(=O)Nc2ccccc2)c(Cl)c1 | nt | nt | 54% | -95*
Cc1ccc(C(C(=O)NC(C)(C)C)N(CCCN2CCOCC2)C(=O)c2ccc(-c3ccccc3)[nH]2)o1 (stereo unspecified) | -3%[46.1 µM] | 12% | 21% | -74*
N#CC1=C(N)Oc2cc(N)ccc2C1c1cccc(Br)c1 (stereo unspecified) | nt | nt | -15% | -75*
Cc1occc1-c1nnc(SCC(=O)c2ccc(F)cc2)o1 | 2% | 10% | 24% | 12
CCCCn1c(NCc2ccccc2O)nc2ccccc21 | nt | nt | 13% | 24
Cc1ccc(NC(=O)c2ccc(NCc3ccc(F)cc3)nc2)cc1 | 21%[46.1 µM] | 8% | 5% | -105*
CC(=O)Oc1cc2c3c(c1)/C(=C1/SC(=S)NC1=O)C(=O)N3C(C)(C)C=C2C | nt | nt | ? | -66*
Cc1ccc(NC(=O)c2ccc3ccccc3n2)nc1 | 23% | ? | 6% | 246
COc1ccc(NC(=S)N(CCN(C)C)C(C)c2ccco2)cc1 (stereo unspecified) | ? | ? | 27% | -62*
COC(=O)CC(=O)CSc1nc(C)cc(C)c1C#N | 1% | 0% | -12% | -8
COc1ccc(CCNC(=O)CSc2cn(CCNC(=O)c3ccc(OC)c(OC)c3)c3ccccc23)cc1OC | ? | -23%[46.1 µM] | -13% | -18
CC1(C)CC(=O)c2c(O)cc(OCC(=O)Nc3ccc(S(N)(=O)=O)cc3)cc2O1 | nt | nt | ? | -22
SMILES | MARV entry inh | LASV entry inh | FMDV antiviral | HCMV inh
COc1cccc(NC(=O)c2cc(-c3ccccn3)nc3ccccc23)c1 | -15% | -5% | -23% | 0
Cc1ccc(/C=C2\SC(N3CCCCC3)=NC2=O)cc1 | 10% | ? | 57% | 50
CCC1CCCCN1CCCNC(=O)C1CCN(Cc2nc(-c3ccc(Cl)cc3)oc2C)CC1 (stereo unspecified) | nt | nt | -21% | nt
CCOC(=O)N1CCN(S(=O)(=O)c2ccc(C(=O)NNc3nc4c(C)cccc4s3)cc2)CC1 | ? | ? | ? | -103*
CC(=O)N1c2ccc(S(=O)(=O)NCC3CCC(C(=O)Nc4ccc(C)cn4)CC3)cc2CC1C (stereo unspecified) | ? | ? | ? | -62*
CN1CCC(N(C)c2nc(-c3ccc([N+](=O)[O-])cc3)nc3ccccc23)CC1 | 11µM* | ? | 0% | 29
O=C(Nc1ccc(F)cc1)c1ccc(Cn2nc(N3CCN(c4ccccc4)CC3)ccc2=O)o1 | nt | ? | ? | -62*
